For the experiment, the target named is Muscarinic acetylcholine receptor M4 (Homo sapiens) (UniProt P08173). The experiment in a line: human M4 receptor potentiation, selectivity assay for M5 PAM project, CHO cells (AID 651925).

Molecules are shown by their SMILES. Activity calls are given as the source filed them. No rule for the calls is given here.

One molecule from PubChem BioAssay AID651925 (Vanderbilt Specialized Chemistry Center, 2012) can be followed below.

Muscarinic acetylcholine receptor M4 (Homo sapiens), sequence (P08173 whole entry, looked up): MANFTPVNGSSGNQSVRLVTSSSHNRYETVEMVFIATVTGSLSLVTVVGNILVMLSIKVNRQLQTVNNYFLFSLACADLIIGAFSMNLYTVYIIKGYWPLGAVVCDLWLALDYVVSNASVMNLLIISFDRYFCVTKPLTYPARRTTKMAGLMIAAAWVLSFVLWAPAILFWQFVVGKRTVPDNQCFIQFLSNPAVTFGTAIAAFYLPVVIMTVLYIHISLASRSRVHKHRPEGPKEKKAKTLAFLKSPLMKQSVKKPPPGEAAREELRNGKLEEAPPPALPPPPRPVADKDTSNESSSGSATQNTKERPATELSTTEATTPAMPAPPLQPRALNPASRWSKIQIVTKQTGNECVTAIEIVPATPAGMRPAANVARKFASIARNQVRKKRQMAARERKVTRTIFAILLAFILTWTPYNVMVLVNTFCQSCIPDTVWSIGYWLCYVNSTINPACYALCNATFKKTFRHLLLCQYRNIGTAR

Consider `O=C1C(=O)N(CCOc2ccccc2)c2ccc(OC(F)(F)F)cc21`, for which the outcome was inactive.
